# Bioassay records deposited in PubChem by several laboratories.
# A selection: hits, their analogues and other compounds. The true share with any hit is near 2.4%.
# PHOSPHO1 block = inhibitors of human PHOSPHO1 phosphatase | recombinant PHOSPHO1, absorbance phosphatase assay | inhibition, % at 13.3 µM | 290,000 compounds, 1.1% hits; in the data active = inhibition above about 60%
# Target sequence (Q8TCT1 whole entry, looked up): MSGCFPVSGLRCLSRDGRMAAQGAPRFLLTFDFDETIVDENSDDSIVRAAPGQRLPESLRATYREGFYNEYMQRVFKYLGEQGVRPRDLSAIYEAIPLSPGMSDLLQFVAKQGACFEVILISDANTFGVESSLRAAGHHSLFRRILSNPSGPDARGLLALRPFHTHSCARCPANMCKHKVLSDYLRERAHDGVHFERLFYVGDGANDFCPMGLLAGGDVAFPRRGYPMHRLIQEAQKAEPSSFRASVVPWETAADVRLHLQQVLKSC
# eIF4H FP inh = inhibitors of RNA binding by human eIF4H; Q15056; eIF4H fluorescence polarization binding assay; inhibition, % at 35 µM; 290,000 compounds, 0.94% hits;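 also: calls also rest on retests at 20 µM and on dose response follow-up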
# HMGR II inh = inhibitors of class II HMG-CoA reductase from Enterococcus faecalis. purified E. faecalis HMGR, NADPH absorbance 340 nm kinetic. inhibition, % at 10 µM. 190,000 compounds, 0.41% hits;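 active = inhibition above a set limit, the median over all tested compounds plus 3 SD, cut at about 9.5% in these data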;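 also: enzyme runs in reverse so mevalonate oxidation gives rising NADPH absorbance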
# PABP polyA inh = blocks human PABP binding to poly(A) RNA | P11940 | fluorescence polarization | calls only at 35 µM | 290,000 compounds, 1% hits | AID 2014;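 also: calls also rest on retests at 20 µM and on dose response follow-up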
# PABP1 MLLE inh = blocks PAM2 peptide binding to the PABP1 MLLE domain. GST-MLLE / FITC-PAM2 fluorescence polarization. inhibition, % at 20 µM. 360,000 compounds, 0.36% hits; in the data active = inhibition above about 35%, passing the limit was not always enough
# Hits are given with their value; n = inactive; u = inconclusive; x = no result given; + = active, no number; ! = a repeat was not active. Unless noted, no rule for the calls is given here.
SMILES,PHOSPHO1 block,eIF4H FP inh,HMGR II inh,PABP polyA inh,PABP1 MLLE inh
CC1=Nc2ccc(C)cc2/C1=C/c1c(N)n2oc(C)cc2nc1=O,n,u,n,+!,n
Cc1cccc(NC2=CC(=O)CC(C)(C)C2)c1C,n,n,n,n,n
CCOC(=O)c1ccc(N2CCOCC2)c(NS(=O)(=O)c2ccc(F)cc2)c1,n,n,x,n,n
COCCCNC(=S)NC1CC2CCCC(C1)N2Cc1cccs1 (stereo not given),69,n,n,n,n
C=CCc1cc(C=Nc2ccc(N3CCOCC3)cc2)cc(OCC)c1O,x,x,x,x,n
C[C@H]1CN([C@@H](C)CO)C(=O)c2cc(-c3cccc(F)c3)cnc2O[C@H]1CN(C)C(=O)c1cnccn1,x,x,x,x,n
O=C(CSc1nc2ccccc2[nH]1)NCCN1CCCCC1,65,n,n,n,n
Cc1ccc(S(=O)(=O)Nc2ccccc2F)cc1C(=O)NCc1ccco1,x,x,x,x,n
CCOC(=O)c1cc(-c2ccc(F)cc2)n(CC(=O)NCc2cccnc2)c1C,n,n,n,n,n
CCCCCCCNC1=CC(=O)CC(c2ccco2)C1 (stereo not given),n,93,n,+,n
C/C(=N\O)C(C)(C)Nc1ccccc1F,n,n,x,n,n
COc1ccc(CCNC(=O)C(=O)NCC2OCCN2S(=O)(=O)c2cccs2)cc1 (stereo not given),n,n,x,n,n
CCOn1c(=O)c(-c2cc3ccccc3o2)[n+]([O-])c2ccccc21,n,n,n,n,n
Nc1nc(CSc2nc3ccccc3[nH]2)cs1,97,n,n,n,n
O=C(Cn1ccnc1[N+](=O)[O-])NCCO,x,x,x,x,n
CCN1CCN(c2nc(C)nc3c2sc(=S)n3C)CC1,60,n,n,n,n
Oc1ccccc1-c1cc(-c2ccco2)[nH]n1,73,n,n,n,n
CC(=O)Oc1c(-c2ccco2)oc2ccccc2c1=O,n,n,n,n,n
COc1cc(NC(=O)c2cc3nc(C4CC4)cc(C(F)(F)F)n3n2)c(OC)cc1Cl,60.1,n,n,n,n
O=C(O)C(C=C(Cl)Cl)N1CCOCC1 (stereo not given),x,x,x,x,n
C[C@@H]1CN([C@H](C)CO)S(=O)(=O)c2ccc(C#CCN(C)C)cc2O[C@@H]1CN(C)Cc1ccccc1F,x,x,x,x,n
O=C(CN1C(=O)NC2(CCCc3ccccc32)C1=O)NCc1ccc(Cl)cc1Cl (stereo not given),x,n,x,n,n
COc1ccc(C(=O)NC(=S)N2CCCc3ccccc32)cc1OC,n,n,n,n,41
O=C(CSc1nc2ccccc2s1)CSc1nc2ccccc2s1,60,n,n,n,n
O=c1nc2s/c(=C\c3ccc(-c4ccccc4[N+](=O)[O-])o3)c(=O)n2nc1-c1ccccc1,74,n,n,n,n
SMILES,PHOSPHO1 block,eIF4H FP inh,HMGR II inh,PABP polyA inh,PABP1 MLLE inh
CCOC(=O)C(N)CSC1CC(=O)N(c2ccc(C(=O)OC)cc2)C1=O (stereo not given),n,n,n,n,n
C=CCOC(=O)C(C#N)c1nc2ccccc2nc1N1CCN(Cc2ccccc2)CC1 (stereo not given),n,57,n,+,n
O=c1[nH]c(=S)[nH]c2c1CN(Cc1ccc(F)cc1)CC2,n,x,x,x,39
CC(C(=O)NC1CCCC1)N(C(=O)c1ccc(-c2ccccc2)[nH]1)c1ccccc1F (stereo not given),n,n,n,n,n
Cc1ccccc1NC(=O)c1ccc2c(O)c(S(=O)(=O)c3ccccc3)c(=O)[nH]c2c1,n,n,x,n,n
Cn1nnc(NC(=S)NC(=O)c2cccc3c(Cl)cccc23)n1,n,n,x,n,n
CNc1cc(C)nc(N2CCOCC2)n1,n,92,x,n,n
COc1ccc(S(=O)(=O)N2CCOCC2)cc1NC(=O)CSc1nc(C)c(C)c(C)n1,x,x,x,x,n
O=C(O)CN1C(=O)/C(=C\c2cc([N+](=O)[O-])ccc2OCc2ccccc2Cl)SC1=S,n,44.6,x,+,n
CC(C)CCC1(CCO)C(=O)N=C(N)NC1=O (stereo not given),x,x,x,x,n
CCc1nc2sc3ccccc3c(=O)c2c(=O)n1Cc1ccco1,n,69.3,n,+,n
Cc1cccn2c(=O)c3cc(C(=O)N(C)C)n(C)c3nc12,n,u,n,u,53
Cc1ccnc(N/C=C(\C#N)c2nc(-c3cccc(Br)c3)cs2)c1,n,u,n,n,n
O=C(CN1C(=O)N/C(=C\c2ccccc2OCc2ccc(C(=O)O)cc2)C1=O)Nc1ccc(F)cc1,n,n,x,n,n
O=C(NC1CCCCC1)C1CC(=O)N(Cc2ccccc2)C1 (stereo not given),n,n,x,n,n
COc1ccc(-c2oc(=O)n(C)c2-c2ccc(OC)cc2)cc1,61,n,x,n,n
CCc1ccccc1Oc1nc(NCCOC)nc2cc(-c3ccccc3)sc12,x,x,x,x,n
COc1ccc(/C=C2/NC(=O)N(Cc3ccccc3F)C2=O)cc1OC,n,u,n,+,n
Cc1c(C(=O)OCC(=O)NCc2ccco2)cccc1[N+](=O)[O-],x,x,x,x,n
CC1CCN(c2ccccc2NC(=S)NC(=O)C(C)(C)C)CC1,n,n,n,n,39
Cc1cc(=O)oc2c(C)c(OC(C)C(=O)NCCCN3CCOCC3)ccc12 (stereo not given),64,x,x,x,n
O=C1Nc2cc(Cl)cnc2N2CCCC12 (stereo not given),n,61,n,n,n
COc1cccc(CNc2ccc(C(=O)O)cc2)c1OCc1ccccc1,n,n,n,n,n
COCCNC(=O)CCc1nnc(C2(c3ccc(Cl)cc3)CCC2)o1,n,n,13,n,n
O=C(Cc1cccs1)Nc1nnc(SCC(=O)N2CCCCC2)s1,n,n,n,n,n
SMILES,PHOSPHO1 block,eIF4H FP inh,HMGR II inh,PABP polyA inh,PABP1 MLLE inh
COc1ccc(NC(=O)c2ccc3c(=O)n(Cc4ccco4)c(=S)[nH]c3c2)c(OC)c1,n,70.4,n,+,n
Cc1cc(C)n(CCC(=O)N2CCc3ccccc32)n1,n,n,x,n,n
c1coc(-c2nnc3sc(C4CCCCC4)nn23)c1,72,n,n,n,n
COc1ccc(Cc2nnc(NC(=O)C3CCCO3)s2)cc1OC (stereo not given),n,n,n,n,45
CC1CCN(C(=S)c2ccc([N+](=O)[O-])cc2)CC1,n,n,n,n,43.7
CSc1nsc2nc(=O)c(/C=C3\C(C)=Nc4ccc(C)cc43)c(N)n12,n,u,n,n,n
O=c1cc[nH]c2c1ccc1c(=O)cc[nH]c12,n,85.9,x,n,n
COc1ccc(-c2ccc(/C=C3\C(=O)N(c4ccccc4)N=C3c3ccccc3)o2)c([N+](=O)[O-])c1,n,n,n,n,n
Cc1ccc2c(CN3CCCc4ccccc43)cc(=O)oc2c1C,n,34,n,+,n
Cc1oc(-c2ccccc2Cl)cc1-c1nn2c(-c3ccco3)nnc2s1,72,n,x,n,x
COC(=O)CCCC1=CC2=CC(=O)C(C)(OC(=O)c3cccs3)C(=O)C2=CN1Cc1ccccc1 (stereo not given),n,n,x,n,n
Cc1ccc(NC(=O)c2ncn(CC(=O)NCC(C)c3ccccc3)n2)cc1C (stereo not given),x,x,x,x,n
COc1ccc2[nH]c3c(c2c1)CCN1C(=O)C(CC(=O)NCCC2=CCCCC2)C[C@H](C(=O)N2CCOCC2)[C@@]31C (stereo not given in full),x,x,x,x,n
